# Rows were chosen to be rich in hits. Some 4.6% of all compounds tested hit in one or more screens of this group.
# D1 agonist = agonists of human D1 dopamine receptor; P21728; HEK293 T-REx D1 cells, calcium flux, agonist mode; activation, % at 2 µM; 1% of 360,000 active
# Target sequence (P21728 whole entry, looked up): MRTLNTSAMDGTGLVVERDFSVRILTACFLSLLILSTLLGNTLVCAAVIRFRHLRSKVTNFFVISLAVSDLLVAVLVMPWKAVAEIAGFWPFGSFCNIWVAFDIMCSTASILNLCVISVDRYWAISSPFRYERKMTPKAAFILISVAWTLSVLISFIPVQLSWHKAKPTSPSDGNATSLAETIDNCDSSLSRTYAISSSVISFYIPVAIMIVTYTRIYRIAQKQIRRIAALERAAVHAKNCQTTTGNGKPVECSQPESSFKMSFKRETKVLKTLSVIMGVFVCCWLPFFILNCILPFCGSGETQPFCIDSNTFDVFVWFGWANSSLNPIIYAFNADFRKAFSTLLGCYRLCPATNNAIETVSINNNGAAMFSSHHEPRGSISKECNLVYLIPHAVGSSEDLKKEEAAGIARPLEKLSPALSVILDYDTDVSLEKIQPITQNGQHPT
#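 Inducible HEK293 T-REx D1 cells, force-coupled to calcium signalling, were plated at 4000 cells/well with tetracycline and held overnight at 30 C. After no-wash calcium dye loading, compound-evoked calcium rise over 180 s flagged agonists.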
# D1 antagonist = blocks dopamine activation of the human D1 receptor; AID 504652; HEK293 TREx D1 cells, calcium flux, dopamine EC80; hits give low values; P21728; activity change, negative = inhibition, % at 10 µM; 3.2% of 360,000 active; in the data active = activity change below about -30%
#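 Tetracycline-induced HEK293 Trex D1 cells, force-coupled to calcium, dye-loaded; compounds added and read 180 s, then EC80 dopamine added and calcium flux tracked kinetically another 180 s.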
# TRHR PAM = TRH receptor (human) allosteric enhancement. P34981. 0.66% of 360,000 active. TRHR cells, fluo-8 calcium fluorescence, EC20 TRH enhancement. enhancement, % at 2 µM. AID 493056; in the data active = enhancement above about 30%
#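 TRHR-expressing cells loaded with fluo-8 calcium dye were read kinetically (ex 480/em 530) during compound addition, then stimulated with an EC20 of TRH (10 nM final). Enhancement of the Gq-mediated intracellular calcium response was scored.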
# TRHR ag = activates the human TRH receptor; TRHR cells, calcium flux fluo-8, FDSS agonist mode; AID 493084; activation, % at 2 µM; P34981; 0.18% of 360,000 active
#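 In this calcium-flux screen, cells bearing human TRHR are dye-loaded with fluo-8, baselined for 10 cycles, then exposed to library compounds; positive kinetic calcium responses during the agonist phase mark hits, with TRH as control.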
# D1 PAM = enhances dopamine response at the human D1 receptor. 0.036% of 360,000 active. P21728. AID 504651. HEK293 TREx D1 cells, calcium flux, dopamine EC20 potentiation. potentiation, % at 10 µM; in the data active = potentiation above about 30%
# Numbers stand for hits; i = inactive; nt = not tested or not shown. Rule as the data show it, unless noted: active = activation above about 30%; inactive = the rest.
SMILES,D1 agonist,D1 antagonist,TRHR PAM,TRHR ag,D1 PAM
CC(=O)n1c(-c2ccccc2)c(CO)c2ccccc21,i,i,i,i,i
CCOC(=O)Cn1cc(/C=C(\C#N)C(=O)N2CCOCC2)c2ccccc21,i,i,i,i,i
CC(C)(C)NC(=O)CN(C(=O)CCN1CCCc2ccccc21)C(C)(C)C,i,i,i,i,i
COc1ccc(S(=O)(=O)N2CCOCC2)cc1NC(=O)[C@@H]1CCCN1C(=O)c1cccs1,i,i,i,i,i
CCOC(=O)COc1ccc2c(=O)c(-c3ccc(OC)c(OC)c3)c(C(=O)OCC)oc2c1,i,-45,i,i,i
O=C(Nc1ccc(F)cc1)c1cc(S(=O)(=O)N2CCOCC2)cs1,i,-61,i,i,i
CC(C)(C)c1ccc(C(=O)Nc2sc3c(c2C#N)CCC(C(C)(C)C)C3)cc1 (configuration not stated),i,i,i,i,i
CCN(CC)S(=O)(=O)c1cccc(NC(=O)COC(=O)/C=C/c2cccs2)c1,i,-31,i,i,i
COc1ccccc1C(=O)NNC(=S)NC(=O)c1ccco1,50.4,i,i,i,i
CC1Cc2cc(S(=O)(=O)NCc3ccccc3Cl)ccc2N1C(=O)C1CCC1 (configuration not stated),i,-80,i,i,i
Cc1ccc(OC(=O)c2cc(C)nn2C(C)(C)C)cc1,i,i,36.3,i,i
Cc1ccc(C)c(OCCC(=O)OCC(=O)Nc2ccc(C)c(S(=O)(=O)N3CCCCC3)c2)c1,i,-32,i,i,i
CN(CC(=O)Nc1ccccc1Cl)S(=O)(=O)c1ccc(C(=O)N2CCOCC2)s1,i,i,i,i,i
O=C(CNC(=O)c1ccc(Cl)cc1Cl)OCC(=O)N1CCCC1,i,i,i,i,i
COc1ccc(Nc2c3c(nc4ccccc24)CCC3)cc1,i,i,i,i,i
COc1ccc(S(=O)(=O)Oc2ccc3ccccc3c2)cc1,i,-39,i,i,i
Cc1ccc2cc(NC(=O)c3ccc(C(C)(C)C)cc3)ccc2n1,i,i,i,i,i
CCC(CO)Nc1ncnc2onc(-c3ccc(F)cc3)c12 (configuration not stated),i,i,40,i,i
Cc1cc(Nc2cccc(C(F)(F)F)c2)nc2ccc(NC(=O)c3cccnc3)cc12,i,i,i,i,i
CC(=O)c1cccc(Nc2c3c(nc4nc(-c5cccs5)nn24)CCCC3)c1,i,i,i,i,i
COc1cccc(N2CC(NC(=O)c3ccc(S(=O)(=O)N4CCCC4)cc3)CC2=O)c1 (configuration not stated),i,nt,i,i,i
Cc1ccc(NC(=O)C(Cc2ccccc2)NS(=O)(=O)c2ccc3c(c2)oc(=O)n3C)cc1F (configuration not stated),i,i,i,i,i
CCCNC(=O)c1ccc2c(=O)c(O)c(-c3ccsc3)[nH]c2c1,i,i,i,i,i
COc1ccc(N2CCN(CCCNC(=O)c3ccc4nc(CCc5ccccc5)oc4c3)CC2)cc1,34.7,-30.5,i,i,i
CC(C)CCOc1ccc(Cn2c(=O)oc3ccccc32)cc1,i,i,i,i,i
SMILES,D1 agonist,D1 antagonist,TRHR PAM,TRHR ag,D1 PAM
CCCN(CCC)C(=O)Cn1c(=O)n(-c2ccc(OC)cc2OC)c(=O)c2c3c(sc21)CCC3,i,i,i,i,i
CCc1ccc(NC(=O)C(=O)NCC(c2cccnc2)N2CCN(C)CC2)cc1 (configuration not stated),53.5,i,i,i,i
COc1cccc(CN2CCN(C(=O)c3ccc(-c4ccccc4)cc3)CC2)c1OC,i,-37,i,i,i
CC1(C)Cc2cccc(OCC(=O)N3CCN(c4ccccc4F)CC3)c2O1,i,-69,i,i,i
CC(C)CC(NC(=O)C1CCC(C)CC1)C(=O)Nc1cccnc1 (configuration not stated),i,-35,i,i,i
CCOc1ccc(-c2cc(NC(=O)Nc3ccc(Cl)cc3)c(C(=O)OC)s2)cc1,i,i,i,i,i
COC(=O)CCC(=O)NNC(=O)c1cccc(Br)c1,i,-38,i,i,i
O=C(/C=C/c1ccco1)Nc1cccc(C(=O)Nc2ccccc2C(=O)O)c1,i,i,i,i,i
CCc1c(C)c2ccc(OCC(=O)OC)cc2oc1=O,i,i,i,i,i
O=c1cc(N2CCCC2)c2ccccc2o1,i,i,35,i,i
CCCCC(CC)c1nnc(NC(=O)c2cccs2)s1 (configuration not stated),i,i,i,i,i
O=S(=O)(NCc1ccc(C(F)(F)F)cc1)c1ccc(-n2cnnn2)cc1,i,-39,i,i,i
O=C(O)c1ccc2c3c(cccc13)C(=O)N(c1ccccc1)C2=O,i,i,i,i,i
Cc1ccc2cccc(OCCCOc3ccccc3F)c2n1,i,-49.4,i,i,i
COc1cccc(NC(=O)CSc2nc3n[nH]c(C)c3c(=N)n2-c2cccc(OC)c2)c1,i,-31,i,i,i
COc1ccc(C(=O)NCc2c(C)oc(C)c2C(=O)O)cc1,i,i,39,i,i
CCCCC(C(=O)O)C(C)CC(=O)Nc1ccn(-c2ccccc2)n1 (configuration not stated),i,-59.5,i,i,i
N=c1n(CCN2CCOCC2)c2ccccc2n1CC(O)COc1ccccc1 (configuration not stated),i,i,i,i,i
COc1ccc(NC(=O)CSc2nnnn2-c2ccccc2OC)c(OC)c1,i,-68,i,i,i
Nc1nonc1-n1nnc(C(=O)N/N=C/c2cccc(Cl)c2)c1CSc1ccc(Cl)cc1,i,i,i,i,i
COc1ccc(CCNC(=O)CSc2nnnn2-c2ccccc2OC)cc1OC,i,-52,i,i,i
CC(C)CCNc1nc2c(S(=O)(=O)c3ccc(Br)cc3)nnn2c2ccsc12,i,i,i,i,i
O=C(C1CCN(S(=O)(=O)c2cnc[nH]2)CC1)N1CCn2c1nc1ccccc12,i,i,i,i,i
COC(=O)c1onc(-c2ccccc2)c1C(=O)OC,i,-36,i,i,i
Cn1nnnc1Sc1ncnc2scc(-c3ccc(S(C)(=O)=O)cc3)c12,i,i,i,i,i
SMILES,D1 agonist,D1 antagonist,TRHR PAM,TRHR ag,D1 PAM
Cc1cccc(NC(=O)NC2CCCCCCC2)c1,i,-34.1,i,i,i
CC(C)C(=O)Nc1ccc2nc(SCC(=O)N3CCc4ccccc43)sc2c1,i,i,i,i,i
C/C=C1\C(OC2OC(CO)C(O)C(O)C2O)OC=C(C(=O)OC)C1CC(=O)OCC1C(C)C(OC(=O)CC2C(C(=O)OC)=COC(OC3OC(CO)C(O)C(O)C3O)/C2=C\C)CC1C(CO)CO (configuration not stated),i,-31.2,i,i,i
O=C(CN(Cc1ccccc1)C(=O)c1csnn1)NCc1ccccc1,i,-66.7,i,i,i
CC(C)Cc1ccc(C(C)C(=O)Nc2cccnc2)cc1 (configuration not stated),75,-51,i,i,i
CC(C)n1c(=O)c2oc3ccccc3c2n(Cc2ccccc2F)c1=O,i,i,i,i,i

# Source: PubChem BioAssay
